POLH inh = qHTS for Inhibitors of Polymerase Eta. recombinant Pol eta, fluorescent DNA replication assay. DNA polymerase eta (Homo sapiens), Q9Y253. Potency, µM (highest dose often 114 µM), actives largely listed as inhibitors. actives 1.2% (n = 390,000)
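Pol eta at 10 nM preincubated with compounds 15 min at room temperature; reaction started with fluorescent substrate (50 nM final) and read kinetically at 0 and 10 min.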
GLS inh = qHTS for Inhibitors of Glutaminase (GLS) | GLS enzymatic activity, qHTS titration | Potency, µM (top dose mostly 45.5 µM), actives largely listed as inhibitors | actives 0.21% (n = 410,000) | AID 624170, 2012
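hKGA in 45 mM KH2PO4 (pH 8.2), 0.02% Tween-20 with compound, then 1mM L-Glutamine (stock as added) plus glutamate oxidase/HRP/Amplex red coupling mix. Fluorescence read initially and after 30 min at RT; signal change reflects glutamate formation.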
POLB inh = qHTS Assay for Inhibitors of DNA Polymerase Beta | actives 1.3% (n = 340,000) | P06746 | Pol beta primer extension/strand displacement, fluorescence kinetic | AID 485314, 2010 | Potency, µM (series often up to 114 µM), most hits filed as inhibitors
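Pol beta (10 nM) and compounds were preincubated 15 min at room temperature, then 50 nM substrate (final) started primer extension/strand displacement. Reads were taken at 0 and 10 min; concentration-response data were fitted to a four-parameter Hill equation.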
APEX1 inh = qHTS Assay for Inhibitors of the Human Apurinic/apyrimidinic Endonuclease 1 (APE1). Potency, µM (doses to about 65.8 µM), usual class: inhibitors. actives 0.35% (n = 350,000). AID 2517, 2012. recombinant APE1, TAMRA/BHQ-2 abasic DNA cleavage fluorescence; also: nearly all actives have a fitted effect of over 55% in size
Target sequence (P27695 whole entry, looked up): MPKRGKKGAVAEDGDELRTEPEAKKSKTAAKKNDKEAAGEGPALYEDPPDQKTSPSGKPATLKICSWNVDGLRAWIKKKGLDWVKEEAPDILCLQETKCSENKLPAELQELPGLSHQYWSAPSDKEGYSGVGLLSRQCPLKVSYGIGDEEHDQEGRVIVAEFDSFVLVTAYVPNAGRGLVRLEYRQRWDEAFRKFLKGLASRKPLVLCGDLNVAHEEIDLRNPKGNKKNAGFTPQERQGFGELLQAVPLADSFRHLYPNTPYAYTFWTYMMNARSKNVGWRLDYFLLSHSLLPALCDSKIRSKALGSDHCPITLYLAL
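Enzyme (0.75 nM final) and test compound are incubated 15 min at room temperature before adding 50 nM quenched THF abasic-site duplex. Cleavage dequenches TAMRA, followed at 525/598 nm over three reads one minute apart.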
POLK inh = qHTS for Inhibitors of Polymerase Kappa | DNA polymerase kappa (Homo sapiens), Q9UBT6 | purified Pol kappa, fluorescent DNA synthesis assay, 10 min | Potency, µM (doses to about 107 µM), usual class: inhibitors | actives 0.53% (n = 400,000)
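10 nM Pol kappa preincubated 15 min at room temperature with compounds, then reaction started with substrate at 50 nM final. Fluorescence read kinetically at 0 and 10 min; buffer-only wells served as negative control.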
Pol iota inh = qHTS for Inhibitors of Polymerase Iota; DNA polymerase iota (Homo sapiens), Q9UNA4; Pol iota fluorescent replication assay, 10 min; Potency, µM (titrated, usually from 115 µM), usual class: inhibitors; actives 1% (n = 390,000)
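Pol iota at 10 nM preincubated 15 min with compounds at room temperature; reaction started with fluorescent substrate, 50 nM final. Fluorescence read kinetically at 0 and 10 min; buffer-only wells as negative control.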
TbPGK inh = qHTS for inhibitors of Phosphogylcerate Kinase: Hit Validation Screen; Potency, µM (series often up to 57.5 µM), actives largely listed as inhibitors; TbPGK coupled GAPDH assay, Kinase-Glo luminescence; AID 686980, 2013; shares compounds with POLK inh; actives 79% (n = 500); also: nearly all actives have a fitted effect of over 65% in size
Pol iota confirm = qHTS for Inhibitors of Polymerase Iota: Confirmatory Assay for Cherry-picked Compounds; shares compounds with POLK inh; Pol iota primer extension, TAMRA/BHQ fluorescence; Potency, µM, usual class: inhibitors; actives 77% (n = 1,500)
Hits are given with their value; n = inactive; u = inconclusive; x = not tested or not shown; [ ] = dose if it differs, or a comment. Hits are enriched below; roughly 2.4% of the tested compounds scored in any of these assays. Calls follow the shape of the dose curve; as a rule, active = well fitted curve in the direction sought with a large enough effect; inconclusive = small, poorly fitted or top-dose-only effect, or another doubt; inactive = no such curve, though single readings can be large; an effect the other way counts as inactive or inconclusive.

SMILES | POLH inh | GLS inh | POLB inh | APEX1 inh | POLK inh | Pol iota inh | others
CC(=O)c1cccc(NC(=O)CCc2nnc3ccc(NCc4ccco4)nn23)c1 | u | u | u | n | n | n | Pol iota confirm=u
COC(=O)C[C@H]1c2cc(F)ccc2S(=O)(=O)N1Cc1ccccc1OC | n | n | x | x | n | u
COc1ccc(-n2ncc3c(N4CCC(C(N)=O)CC4)ncnc32)cc1 | n | n | u | n | n | n
O=C(COc1ccc(/C=N/NC(=O)c2ccc(O)cc2)cc1)Nc1cccc([N+](=O)[O-])c1 | 14µM | n | 10µM | n | u | u | TbPGK inh=12µM;Pol iota confirm=u
COc1ccc(-c2cc3c(nn2)-c2ccccc2C3=O)cc1 | n | n | n | n | n | n | TbPGK inh=4.6µM
Cc1ccccc1C(=O)Nc1c(C)[nH]c(=O)[nH]c1=O | n | n | n | n | n | n
C=COCCn1c(=N)n(CCC)c2ccccc21 | n | n | n | n | n | n
Cn1cc(-c2cc3n(n2)CCC(=O)N3CCCC(=O)NCc2ccc(Cl)cc2)c2ccccc21 | n | n | n | x | n | n
COc1ccc(NC(=O)c2cc3c(=O)n(C)c4ccccc4c3s2)cc1OC | u | n | u | n | n | n | Pol iota confirm=29.9
CCN(c1ccc(NC(=O)COC(=O)/C=C/c2ccco2)cc1)C(C)C | n | n | x | n | n | n
O=C(N/N=C/c1ccc(Cl)cc1Cl)c1ccncc1 | n | n | n | n | n | n
O=C(O)c1cc(O)c2c(c1)[C@H]([C@H]1c3cc(C(=O)O)cc(O)c3C(=O)c3c(O[C@@H]4O[C@H](CO)[C@@H](O)[C@H](O)[C@H]4O)cccc31)c1cccc(OC3O[C@H](CO)[C@@H](O)[C@H](O)[C@H]3O)c1C2=O (stereo partly specified) | n | u | x | 0.067µM | 0.71µM | n | TbPGK inh=2.9µM
Cc1cc(C)c2cc3c(N)c(C(=O)Nc4c(C)[nH]c(=O)[nH]c4=O)sc3nc2c1 | 45µM | u | u | n | n | u | Pol iota confirm=u
Cc1cc(NC(=O)COC(=O)c2cnccn2)ccc1Br | n | n | x | n | n | n
Nc1ccc(N2CCCCC2)c2nonc12 | 35.5µM | n | n | n | n | u | Pol iota confirm=u
Cc1ccc(S(=O)(=O)N2[C@@H](c3ccc(Br)cc3)C(C(=O)O)=CC[C@H]2c2ccc(C(C)C)cc2)cc1 | n | n | x | n | n | u
CCn1c(SCC(=O)N/N=C/c2ccc(C)o2)nnc1-c1ccccc1 | n | n | n | n | n | n
CN(C)c1ccc(C(=O)Nc2sc(Nc3ccccc3)nc2C(N)=O)cc1 | u | n | u | x | n | 79µM | Pol iota confirm=u
Cn1c(Cl)c(/C=N/OC(=O)C2CC2)c2ccccc21 | n | n | n | n | n | n
Cc1nc2ccc(C(=O)N/N=C/c3cc([N+](=O)[O-])ccc3O)cc2[nH]1 | u | n | u | n | n | n
Nc1nc(N2CCN(C(=O)c3ccco3)CC2)nc2ccc(Br)cc12 | n | n | n | n | n | n | TbPGK inh=u
CS(=O)(=O)c1ccccc1C(=O)Nc1ccc(-c2nc3ccccc3[nH]2)cc1 | n | n | n | n | n | n
O=C(Nc1ccc(C(=O)N2CCCC2)cc1)c1ccccc1F | n | n | n | n | n | n | TbPGK inh=20.6µM
COc1ccc(CCN(C(=O)/C=C/C(=O)O)C2CC(=O)N(c3ccccc3)C2=O)cc1 (stereo unspecified) | n | n | n | n | n | n
Cc1occc1C(=O)N/N=C/c1ccc2c(c1)OCO2 | n | n | n | u | n | n | TbPGK inh=16µM
